Of roughly 7,900 targets only a part is listed; those with a hit were picked by preference. About 0.6% of all pairs of compound and target were hits. A number with no mark means an inactive call.
How the values were obtained:
Assay in all cases: log2 fold change, soluble protein after heating vs DMSO (PISA); higher = thermal stabilisation; K562 cells, 10 uM, 30 min; active = over 0.2 and 3.5 SD of the protein, either way, in both replicates (recomputed)
[1] = target: ZC3H8 (UniProt Q8N5P1)
In short: (§1)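 For each measurement, 10 μM compound was applied for 30 min to K562 cells at 2×10^6 cells/mL. Aliquots were heated for 3 min across 48°C-58°C, pooled, and extracted in PBS with 0.5% NP-40 at 4°C; the supernatant after 21,000xg for 90 min was soluble protein. This was quantified by TMTpro 16plex LC-MS/MS with channel sums equalised, and thermal stability was reported relative to control samples from duplicates, on a log2 fold-change scale.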

[2] = target: ZC3HC1 (UniProt Q86WB0)
In short: as §1

[3] = target: ZCCHC9 (UniProt Q8N567)
In short: as §1

[4] = target: ZDHHC17 (UniProt Q8IUH5)
In short: as §1

[5] = target: ZDHHC20 (UniProt Q5W0Z9)
In short: as §1

[6] = target: ZDHHC5 (UniProt Q9C0B5)
In short: as §1

[7] = target: ZDHHC7 isoform 2 (UniProt Q9NXF8)
In short: as §1

[8] = target: ZDHHC8 isoform 3 (UniProt Q9ULC8)
In short: as §1

[9] = target: ZEB2 (UniProt O60315)
In short: as §1

[10] = target: ZER1 (UniProt Q7Z7L7)
In short: as §1

[11] = target: ZFAND5 (UniProt O76080)
In short: as §1

[12] = target: ZFAND6 (UniProt Q6FIF0)
In short: as §1

[13] = target: ZFP91 (UniProt Q96JP5)
In short: as §1

[14] = target: ZFPL1 (UniProt O95159)
In short: as §1

[15] = target: ZMAT2 (UniProt Q96NC0)
In short: as §1

[16] = target: ZMYM1 (UniProt Q5SVZ6)
In short: as §1

[17] = target: ZMYM3 (UniProt Q14202)
In short: as §1

[18] = target: ZNF143 (UniProt P52747)
In short: as §1

[19] = target: ZDHHC6 (UniProt Q9H6R6)
In short: as §1

Chain of ZER1 (Q7Z7L7 whole entry, looked up): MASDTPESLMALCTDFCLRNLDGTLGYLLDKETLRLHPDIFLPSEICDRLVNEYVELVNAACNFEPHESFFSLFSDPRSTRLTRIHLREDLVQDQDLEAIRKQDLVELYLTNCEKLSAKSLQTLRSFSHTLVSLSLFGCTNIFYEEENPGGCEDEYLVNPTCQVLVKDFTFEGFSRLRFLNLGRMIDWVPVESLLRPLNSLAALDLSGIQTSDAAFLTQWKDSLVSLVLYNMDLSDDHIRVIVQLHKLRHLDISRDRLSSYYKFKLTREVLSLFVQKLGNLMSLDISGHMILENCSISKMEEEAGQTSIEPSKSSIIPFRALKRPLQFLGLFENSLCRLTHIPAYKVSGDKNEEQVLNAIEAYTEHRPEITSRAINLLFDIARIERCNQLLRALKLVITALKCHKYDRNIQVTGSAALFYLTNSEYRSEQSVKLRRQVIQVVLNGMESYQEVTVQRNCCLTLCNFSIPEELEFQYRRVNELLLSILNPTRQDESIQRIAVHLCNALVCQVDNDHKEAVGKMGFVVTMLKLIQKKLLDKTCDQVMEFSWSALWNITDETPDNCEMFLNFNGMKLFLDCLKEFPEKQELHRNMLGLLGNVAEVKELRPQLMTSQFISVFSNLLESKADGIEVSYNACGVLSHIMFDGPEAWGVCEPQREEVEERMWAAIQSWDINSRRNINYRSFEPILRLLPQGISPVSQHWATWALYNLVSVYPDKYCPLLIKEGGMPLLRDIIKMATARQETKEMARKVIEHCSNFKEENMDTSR
Chain of ZNF143 (P52747 whole entry, looked up): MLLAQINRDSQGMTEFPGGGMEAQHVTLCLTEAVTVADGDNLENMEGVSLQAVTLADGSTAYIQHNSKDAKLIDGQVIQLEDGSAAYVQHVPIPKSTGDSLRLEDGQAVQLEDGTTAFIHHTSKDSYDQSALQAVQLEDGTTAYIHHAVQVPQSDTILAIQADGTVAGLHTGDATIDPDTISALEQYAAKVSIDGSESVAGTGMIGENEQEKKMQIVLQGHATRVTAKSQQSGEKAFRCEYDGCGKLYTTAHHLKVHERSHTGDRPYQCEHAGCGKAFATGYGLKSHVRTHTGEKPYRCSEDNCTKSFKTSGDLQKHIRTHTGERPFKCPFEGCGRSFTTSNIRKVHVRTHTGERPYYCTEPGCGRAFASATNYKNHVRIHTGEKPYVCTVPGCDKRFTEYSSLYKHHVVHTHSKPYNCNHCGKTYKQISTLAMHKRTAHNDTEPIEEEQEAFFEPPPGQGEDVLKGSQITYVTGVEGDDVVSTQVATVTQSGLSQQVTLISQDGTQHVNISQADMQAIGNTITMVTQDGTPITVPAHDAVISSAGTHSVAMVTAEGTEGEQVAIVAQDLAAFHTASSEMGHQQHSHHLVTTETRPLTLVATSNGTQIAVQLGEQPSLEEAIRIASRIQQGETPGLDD
Chain of ZEB2 (O60315 whole entry, looked up): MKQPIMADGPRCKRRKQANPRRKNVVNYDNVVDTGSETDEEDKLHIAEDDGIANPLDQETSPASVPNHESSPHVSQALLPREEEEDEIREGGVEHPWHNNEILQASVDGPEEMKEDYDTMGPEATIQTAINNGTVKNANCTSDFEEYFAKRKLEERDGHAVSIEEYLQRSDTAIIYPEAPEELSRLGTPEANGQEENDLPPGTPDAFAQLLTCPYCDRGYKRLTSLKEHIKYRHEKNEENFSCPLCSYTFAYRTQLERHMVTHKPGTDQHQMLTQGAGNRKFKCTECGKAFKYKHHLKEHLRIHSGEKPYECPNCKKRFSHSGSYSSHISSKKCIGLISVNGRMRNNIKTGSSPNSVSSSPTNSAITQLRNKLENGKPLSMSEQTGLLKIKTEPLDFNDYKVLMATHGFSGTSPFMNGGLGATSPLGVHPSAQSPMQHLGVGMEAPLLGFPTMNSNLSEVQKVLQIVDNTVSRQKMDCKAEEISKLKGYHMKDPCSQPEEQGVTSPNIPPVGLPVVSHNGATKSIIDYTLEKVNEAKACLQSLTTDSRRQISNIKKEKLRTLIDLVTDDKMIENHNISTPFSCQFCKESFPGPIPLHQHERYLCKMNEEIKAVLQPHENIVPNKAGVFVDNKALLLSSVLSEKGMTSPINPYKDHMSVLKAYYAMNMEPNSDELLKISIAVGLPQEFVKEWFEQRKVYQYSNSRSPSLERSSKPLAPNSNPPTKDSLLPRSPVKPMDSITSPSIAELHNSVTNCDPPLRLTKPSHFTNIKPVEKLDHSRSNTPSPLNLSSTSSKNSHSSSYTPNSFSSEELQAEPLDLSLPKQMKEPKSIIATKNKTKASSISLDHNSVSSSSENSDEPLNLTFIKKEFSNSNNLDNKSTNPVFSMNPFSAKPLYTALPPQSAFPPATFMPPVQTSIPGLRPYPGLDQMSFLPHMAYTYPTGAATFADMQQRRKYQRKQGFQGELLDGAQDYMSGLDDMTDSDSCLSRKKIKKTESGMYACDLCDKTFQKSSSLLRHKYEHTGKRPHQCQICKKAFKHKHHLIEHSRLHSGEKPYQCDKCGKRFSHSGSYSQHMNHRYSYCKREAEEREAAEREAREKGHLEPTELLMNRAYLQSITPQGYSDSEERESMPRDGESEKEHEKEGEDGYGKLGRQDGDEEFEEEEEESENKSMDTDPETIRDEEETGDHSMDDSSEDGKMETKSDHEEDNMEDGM
Chain of ZDHHC8 isoform 3 (Q9ULC8 whole entry, looked up, canonical isoform): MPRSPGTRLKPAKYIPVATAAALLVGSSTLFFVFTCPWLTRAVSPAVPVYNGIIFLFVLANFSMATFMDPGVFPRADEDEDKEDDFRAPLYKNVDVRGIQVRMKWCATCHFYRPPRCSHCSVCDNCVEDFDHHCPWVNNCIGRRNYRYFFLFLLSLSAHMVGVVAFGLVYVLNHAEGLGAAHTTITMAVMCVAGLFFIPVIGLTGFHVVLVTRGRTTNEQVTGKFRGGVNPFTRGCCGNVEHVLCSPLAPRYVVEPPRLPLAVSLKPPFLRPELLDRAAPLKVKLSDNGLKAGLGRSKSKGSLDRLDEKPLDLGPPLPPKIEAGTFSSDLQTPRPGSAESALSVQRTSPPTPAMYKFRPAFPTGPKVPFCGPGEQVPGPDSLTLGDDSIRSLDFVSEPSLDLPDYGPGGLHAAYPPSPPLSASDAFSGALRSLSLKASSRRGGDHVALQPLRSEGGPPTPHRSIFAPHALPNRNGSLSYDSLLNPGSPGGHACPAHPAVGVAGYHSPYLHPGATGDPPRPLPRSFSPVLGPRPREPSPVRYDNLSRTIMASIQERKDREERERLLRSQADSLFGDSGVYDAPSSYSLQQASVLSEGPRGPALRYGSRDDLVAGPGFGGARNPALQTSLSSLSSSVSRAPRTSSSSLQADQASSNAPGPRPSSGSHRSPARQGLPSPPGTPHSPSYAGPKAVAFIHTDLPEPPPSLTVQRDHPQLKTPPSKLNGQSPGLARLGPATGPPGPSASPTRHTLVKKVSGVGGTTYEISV
Chain of ZFP91 (Q96JP5 whole entry, looked up): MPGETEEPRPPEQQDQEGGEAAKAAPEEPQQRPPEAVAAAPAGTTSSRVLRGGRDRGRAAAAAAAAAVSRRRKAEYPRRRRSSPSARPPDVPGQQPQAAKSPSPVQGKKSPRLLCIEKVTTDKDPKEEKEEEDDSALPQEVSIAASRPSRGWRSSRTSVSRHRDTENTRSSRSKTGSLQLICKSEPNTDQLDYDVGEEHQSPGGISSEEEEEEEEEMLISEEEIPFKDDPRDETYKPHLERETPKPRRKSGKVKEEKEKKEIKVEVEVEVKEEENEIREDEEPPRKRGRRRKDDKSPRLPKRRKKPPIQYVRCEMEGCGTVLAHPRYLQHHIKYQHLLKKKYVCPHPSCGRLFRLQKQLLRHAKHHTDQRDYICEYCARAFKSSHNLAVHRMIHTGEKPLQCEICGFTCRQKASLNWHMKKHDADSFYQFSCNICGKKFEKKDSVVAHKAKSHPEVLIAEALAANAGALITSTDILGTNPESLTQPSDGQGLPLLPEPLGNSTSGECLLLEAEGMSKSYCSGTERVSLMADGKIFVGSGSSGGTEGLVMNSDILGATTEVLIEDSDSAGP
Chain of ZCCHC9 (Q8N567 whole entry, looked up): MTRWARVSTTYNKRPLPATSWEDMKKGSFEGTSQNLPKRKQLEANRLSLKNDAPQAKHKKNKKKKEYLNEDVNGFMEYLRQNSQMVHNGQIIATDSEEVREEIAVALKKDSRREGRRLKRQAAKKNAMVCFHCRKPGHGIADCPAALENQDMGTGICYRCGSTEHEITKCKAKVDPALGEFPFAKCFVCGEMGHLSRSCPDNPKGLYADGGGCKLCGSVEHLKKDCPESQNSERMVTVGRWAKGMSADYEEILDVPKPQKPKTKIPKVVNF
Chain of ZMAT2 (Q96NC0 whole entry, looked up): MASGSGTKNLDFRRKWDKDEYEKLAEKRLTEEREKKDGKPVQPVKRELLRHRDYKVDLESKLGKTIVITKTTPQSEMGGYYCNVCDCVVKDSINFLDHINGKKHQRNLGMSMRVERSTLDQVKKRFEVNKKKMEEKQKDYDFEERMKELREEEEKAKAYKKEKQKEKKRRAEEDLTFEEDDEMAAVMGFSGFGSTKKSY
Chain of ZDHHC20 (Q5W0Z9 whole entry, looked up): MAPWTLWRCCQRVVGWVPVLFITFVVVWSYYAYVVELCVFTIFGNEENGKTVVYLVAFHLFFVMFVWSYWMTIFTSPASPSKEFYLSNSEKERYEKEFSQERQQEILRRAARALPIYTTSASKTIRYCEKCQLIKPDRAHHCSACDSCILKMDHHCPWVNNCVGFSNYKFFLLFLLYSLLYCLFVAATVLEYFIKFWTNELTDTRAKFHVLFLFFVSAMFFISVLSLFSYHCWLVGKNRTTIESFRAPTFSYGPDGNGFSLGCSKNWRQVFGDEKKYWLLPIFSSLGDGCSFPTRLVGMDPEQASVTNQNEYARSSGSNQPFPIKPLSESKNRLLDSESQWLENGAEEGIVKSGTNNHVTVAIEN
Chain of ZFAND6 (Q6FIF0 whole entry, looked up): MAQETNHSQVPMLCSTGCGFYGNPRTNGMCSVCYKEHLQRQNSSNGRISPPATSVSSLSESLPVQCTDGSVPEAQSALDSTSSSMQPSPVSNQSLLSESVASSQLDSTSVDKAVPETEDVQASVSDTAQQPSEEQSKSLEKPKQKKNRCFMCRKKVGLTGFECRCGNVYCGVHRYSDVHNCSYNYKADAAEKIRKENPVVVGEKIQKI

| SMILES | log2 fold change [1] | log2 fold change [2] | log2 fold change [3] | log2 fold change [4] | log2 fold change [5] | log2 fold change [6] | log2 fold change [7] | log2 fold change [8] | log2 fold change [9] | log2 fold change [10] | log2 fold change [11] | log2 fold change [12] | log2 fold change [13] | log2 fold change [14] | log2 fold change [15] | log2 fold change [16] | log2 fold change [17] | log2 fold change [18] | log2 fold change [19] |
| --- | --- | --- | --- | --- | --- | --- | --- | --- | --- | --- | --- | --- | --- | --- | --- | --- | --- | --- | --- |
| CC1=C(C(=O)Nc2cc3cn[nH]c3cc2F)C(c2ccc(C(F)(F)F)cc2)CC(=O)N1 (configuration not stated) | -0.072 | 0.057 | 0.012 | -0.013 | 0.047 | 0.022 | 0.114 | -0.083 | -0.076 | -0.112 | 0.058 | -0.013 | 0.058 | 0.041 | 0.026 | 0.088 | 0.062 | 0.033 |  |
| CC(C)(C)Cn1c(N)nc2ccc(-c3[nH]c(C(C)(C)C)nc3-c3ccc(F)cc3)nc21 [ralimetinib] | 0.047 | 0.035 | 0.017 | -0.099 | -0.187 | -0.001 | -0.033 |  | -0.075 | 0.089 | 0.024 | -0.048 | -0.033 | 0.152 | -0.024 | 0.078 | -0.07 | 0.112 |  |
| Cc1cc(Nc2cc(N3CCN(C)CC3)nc(Sc3ccc(NC(=O)C4CC4)cc3)n2)n[nH]1 [tozasertib] | 0.058 | 0.047 | 0.04 | -0.02 | 0.006 | -0.057 | -0.04 | -0.041 | 0.022 | 0.008 | -0.076 | -0.084 | 0.01 | 0.009 | -0.039 | -0.043 | -0.033 | 0.057 |  |
| CC[C@H](C)n1cc(C)c2c(C(=O)NCc3c(C)cc(C)[nH]c3=O)cc(-c3ccc(N4CCNCC4)nc3)cc21 | -0.012 | 0.164 | 0.013 | -0.022 | -0.046 | -0.052 | -0.099 | -0.064 | 0.173 | 0.064 | -0.045 | -0.05 | 0.04 | -0.013 | -0.073 | -0.016 | 0.055 | 0.068 |  |
| Cc1ccc(NC(=O)c2cccc(N(C)C)c2)cc1NC(=O)c1ccc(O)cc1 | 0.03 | -0.209 | 0.062 | 0.01 | 0.085 | -0.007 | 0.014 |  | 0.071 | -0.059 | 0.034 | 0.026 | 0.036 | 0.094 | 0 | 0.051 | 0.056 | 0.023 |  |
| CCn1c(C(=O)N(C2CC2)C2CC2)cc2c3c(ncn3C)c(Nc3cc(C)n(C)n3)nc21 | -0.034 | -0.059 | 0.003 | -0.061 | -0.023 | -0.012 | 0.011 |  | -0.041 | 0.045 | 0.063 | 0.046 | -0.028 | 0.042 | 0.022 | -0.079 | -0.029 | 0.075 |  |
| Oc1cc(-c2nc(-c3ccccc3)[nH]c2-c2ccncc2)ccc1Cl | -0.076 | 0.024 | -0.271 | 0.002 | -0.232 | 0.01 | 0.026 |  | -0.053 | 0.012 | -0.024 | -0.006 | -0.06 | -0.119 | -0.042 | -0.101 | -0.033 | 0.093 |  |
| NC1(Cc2ccc(Cl)cc2)CCN(c2ncnc3[nH]ccc23)CC1 | -0.01 | 0.019 | -0.1 | 0.022 | 0.059 | 0.071 | 0 | 0.063 | -0.149 | 0.043 | 0.119 | 0.038 | -0.042 | 0.071 | 0.058 | 0.052 | 0.117 | 0.085 |  |
| O=C(CCCCCCC(=O)Nc1ccccc1)NO [vorinostat] | -0.039 | 0.04 | -0.065 | -0.079 | -0.021 | -0.02 | 0.006 |  |  | 0.055 | -0.047 | 0.04 | 0.013 | -0.053 | -0.019 | -0.02 | 0.073 | 0.037 | -0.108 |
| O=C(Nc1cccc(Nc2ncc(Br)c(NCCc3cnc[nH]3)n2)c1)N1CCCC1 | 0.038 | -0.078 | 0.08 | 0.011 | -0.025 | -0.076 | 0.028 | 0.06 | -0.106 | -0.015 | 0.01 | -0.058 | 0.004 | -0.047 | 0.017 | -0.136 | -0.042 | -0.058 |  |
| Cc1cn(-c2cc(NC(=O)c3ccc(C)c(Nc4nccc(-c5cccnc5)n4)c3)cc(C(F)(F)F)c2)cn1 [nilotinib] | 0.016 | -0.052 | -0.046 | -0.004 | 0.016 | 0.091 | 0.104 | 0.086 | 0.025 | 0.098 | 0.098 | 0.014 | 0.023 | -0.047 | 0.012 | -0.009 | 0.041 | -0.105 |  |
| C#Cc1cccc(Nc2ncnc3cc(OCCOC)c(OCCOC)cc23)c1 [erlotinib] | -0.091 | 0.075 | -0.099 | 0.091 | 0.163 | 0.028 | 0.09 |  | 0.101 | 0.086 | -0.028 | 0.024 | -0.004 | -0.022 | -0.017 | 0.14 | 0.042 | 0.021 |  |
| Cc1ccc(C(=O)N(CCCN)[C@@H](c2nc3cc(Cl)ccc3c(=O)n2Cc2ccccc2)C(C)C)cc1 [ispinesib] | -0.016 | -0.027 | -0.353 | 0.023 | -0.076 | -0.035 | 0.126 |  | 0.05 | 0.153 | -0.07 | -0.082 | -0.227 | 0.236 | 0.042 | -0.122 | -0.013 | -0.038 |  |
| Cc1ccc(-n2nc(C(C)(C)C)cc2NC(=O)Nc2ccc(OCCN3CCOCC3)c3ccccc23)cc1 [doramapimod] | 0.038 | -0.056 | 0.169 | 0.264 (active) | -0.025 | 0.027 | 0.113 | 0.359 | 0.032 | -0.163 | 0.106 | 0.017 | 0.109 | -0.098 | -0.024 | 0.003 | -0.009 | 0.01 |  |
| O=C(O)c1ccc2c(c1)nc(Nc1cccc(Cl)c1)c1ccncc12 [silmitasertib] | 0.035 | 0.06 | 0.095 | 0.025 | 0.08 | 0.101 |  |  | -0.001 | 0.028 | -0.03 | -0.018 | 0.086 | 0.003 | 0.028 | 0.255 | -0.012 | 0.023 |  |
| FC(F)(F)c1ccc(/C=C/c2nc(COc3ccc(CCCCn4ccnn4)cc3)co2)cc1 [mubritinib] | -0.102 | -0.049 | -0.087 | 0.051 | 0.03 | 0.025 |  |  | -0.114 | 0.044 | 0.099 | 0.017 | -0.076 | -0.007 | 0.049 | -0.081 | -0.072 | 0.094 |  |

— the supplement of paper PMC10849652
